# Measurements taken from PubChem BioAssay AID1745845 (National Center for Advancing Translational Sciences (NCATS), 2022).
# Screen size: about 360,000 compounds; about 2,600 (0.72%) were called active. Where a call stands in place of a potency, no number is given. About 5% were inconclusive and are not listed. Calls follow the shape of the dose curve; as a rule, active = well fitted inhibition curve with a large enough effect; inconclusive = small, poorly fitted or top-dose-only effect; inactive = no such curve, though single readings can be large or run the other way. The sample as a whole holds a higher share of actives than the screen did.
# Experiment: Primary qHTS for Inhibitors of ATXN expression; also: nearly all actives have a fitted effect of over 55% in size
# Details: HEK-293 ATXN2-luciferase reporter, luminescence, 24 h; series mostly up to 57 µM
# How it was run: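 qHTS (up to 57 uM final) was run with 24 h compound exposure of reporter cells at 37 °C. Each well was multiplexed: SteadyGlo luminescence measured ATXN2-luciferase expression after a fluorogenic Gly-Phe-AFC viability readout (25 uM final).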
# Potency is read from the fitted curve at half-maximal effect.
row,Compound,Potency
1,CN(C)c1ccc(NC(=O)CSc2nc(-c3ccco3)cc(C(F)(F)F)n2)cc1,inactive
2,CC1(C)OC[C@@H](COC(=O)CCc2ccc(OC[C@@H](O)CNCCNC(=O)N3CCOCC3)cc2)O1,inactive
3,O=C(NC1CCCCC1)c1ccc(Cn2c(SCc3ccccc3)nc3cccnc32)cc1,inactive
4,Cc1ccc(C)c(N2CCN(C(=O)CCCn3c(=O)c4cccn4c4cccnc43)CC2)c1,inactive
5,COc1cccc(-c2nc(S(=O)(=O)c3ccc(C)cc3)c(NCc3ccccc3)o2)c1,inactive
6,COc1ccc(-n2nc3c(N4CCC(C(=O)NCc5ccccc5)CC4)nnc(C)c3c2C)cc1,inactive
7,Cc1cccc(NC(=O)CSc2nc3c(oc4ccccc43)c(=O)n2-c2ccc(F)cc2)c1,inactive
8,CCC(C)Cn1c(O)cc2nn(-c3nc4ccccc4s3)c(=O)c-2c1C (configuration not stated),14.1 µM (active)
9,S=C(NCCCc1cnc[nH]1)NCCCN(Cc1ccc(Cl)c(Cl)c1)c1ccc(Br)cn1,15.8 µM (active)
10,CC(C)(C)c1cc(C(=O)O)c(NC(=O)Nc2ccc3[nH]ncc3c2)s1,inactive
11,Cc1ccccc1NC(=O)Cn1c(=O)n(Cc2ccco2)c(=O)c2ccc(C(=O)NC3CCCC3)cc21,inactive
12,CCOC(=O)c1ccc(NC(=O)CCn2cnnn2)cc1,inactive
13,COC(=O)c1ccc2nc(-c3ccc(OC)c(OC)c3)c(Cc3ccccc3)n2c1,inactive
14,O=c1c2ccccc2ncn1/N=C/c1ccccc1,inactive
15,COc1ccc(-c2ccc(CN3C(CC(C)C)C(=O)N(Cc4cn(CC5CCCCC5)nn4)CCS3(=O)=O)cc2)cc1 (configuration not stated),inactive
16,O=C(Nc1ccc(O)c(-c2nc3ccccc3o2)c1)c1ccc(-c2cccc(Cl)c2)o1,inactive
17,COc1ccc(CCNS(=O)(=O)c2cccc3cccnc23)cc1OC,inactive
18,CCCCN(CC)C(=S)Nc1ccc2nc3n(c(=O)c2c1)CCCCC3,inactive
19,COc1cccc(CNC(=O)C(=O)NCC(c2cccs2)S(=O)(=O)c2ccccc2)c1 (configuration not stated),inactive

row,Compound,Potency
1,CC(C)C[C@H]1CNC(=O)C(=O)N1C[C@H]1CCCN1C[C@H](Cc1ccc(O)cc1)N1C[C@H](CC(C)C)N(CC2CCCCCC2)C(=O)C1=O,inactive
2,Cc1cc(NC(=O)/C=C/C(=O)N(CC(=O)NC2CCCC2)c2ccc(F)cc2)no1,inactive
3,Cc1cc([N+](=O)[O-])ccc1NCc1cccc([N+](=O)[O-])c1,inactive
4,O=[N+]([O-])c1ccc(C=Nc2ccc(Cl)cc2Cl)s1,12.6 µM (active)
5,OCCC#Cc1ccc(N2C(c3ccsc3)=Cc3ccc(F)cc3C2c2c[nH]c3ccccc23)cc1 (configuration not stated),inactive
6,CC(=O)Nc1ccc(Nc2c3ccccc3nc3ccccc23)cc1,2.51 µM (active)
7,COc1ccc(C(=O)COC(=O)CCCC(=O)Nc2cc(C(F)(F)F)ccc2Cl)cc1,inactive
8,Cc1cc(NC(=O)CCC(=O)N(c2cccc(F)c2)C(C(=O)NC2CCCC2)c2ccncc2)no1 (configuration not stated),inactive
9,CCc1ccc(OC2(C)CCN(CCOc3ccc(C)cc3)C2)cc1 (configuration not stated),inactive
10,COC(=O)c1ccc2c(c1)N(CC(=O)Nc1ccc(C)c(C)c1)C(=O)c1ccccc1S2,inactive
11,COc1cccc(C(=O)NCC(=O)OCc2cc(=O)n3ccsc3n2)c1,inactive
12,CC(=O)c1ccc(-c2cnc3c(NC=O)cc(-c4cccc(NS(C)(=O)=O)c4)cn23)cc1,inactive
13,CCCCS(=O)(=O)c1oc(-c2cccs2)nc1S(=O)(=O)c1ccccc1,3.16 µM (active)
14,CCC(=O)Nc1nnc(S(=O)(=O)N2CCCc3ccccc32)s1,inactive
15,O=C1NC[C@H](Cc2ccc(O)cc2)N(C[C@@H]2CCCN2C[C@H](Cc2ccccc2)N2C[C@H](Cc3ccccc3)N(CC3CCCCC3)C(=O)C2=O)C1=O,inactive
16,Cc1ccc(C)c(N2CCN(C(=O)CCc3nc4ccccc4[nH]3)CC2)c1,inactive
17,C/C(=N\NC(=O)c1ccccc1F)c1ccccn1,3.98 µM (active)
18,CC1(C(=O)NCc2ccco2)Cc2c(-c3ccc4c(c3)OCO4)ccnc2O1 (configuration not stated),inactive
19,CCCCOCCOC(=O)c1cccnc1,inactive

row,Compound,Potency
1,CCCc1c2oc(C(=O)O)cc(=O)c2cc2c(=O)cc(C(=O)O)n(CC)c12,inactive
2,CCOC(=O)c1ccc(-c2ccc3ncnc(N(C)Cc4sccc4C)c3c2)o1,inactive
3,Cc1ccc(Cl)cc1NC(=O)CN1CCN(S(=O)(=O)N2CCOCC2)CC1,inactive
4,CCCCOc1ccc(CN2C(=O)C(=O)c3cc(Br)cc(C)c32)cc1OC,31.6 µM (active)
5,Cc1cc(C)n(-c2c(F)c(F)c(COC(=O)c3ccccc3)c(F)c2F)n1,inactive
6,Cc1ccc(NS(=O)(=O)c2cc3c(cc2Br)NC(=O)CO3)cc1C,inactive
7,CN(C)CCN(C(=O)C1=COCCO1)c1nc2ccc(Cl)cc2s1,inactive
8,c1ccc2c(c1)C(=NC1CCCCC1)NC2=NC1CCCCC1,28.2 µM (active)
9,Cc1c(Cl)c([N+](=O)[O-])nn1Cc1ccc(C(=O)N/N=C\c2cc(Cl)ccc2O)o1,2.82 µM (active)
10,COc1ccc(Cc2nnc(N/N=C/c3ccccc3O)[nH]c2=O)cc1OC,3.55 µM (active)
11,COc1ccc(Cn2ccc3nc(C)c(C(=O)Nc4ccc(C)c(F)c4)cc3c2=O)cc1,inactive
12,CCCOc1cccc(C(=O)Nc2cccc(NC(=O)c3ccc(C(C)(C)C)cc3)c2)c1,inactive
13,CCC1CCCCN1Cc1c(O)ccc2c(=O)c(Oc3ccccc3Cl)c(C(F)(F)F)oc12 (configuration not stated),inactive
14,N=C1C(c2nc3ccccc3s2)=C(O)CN1NC(=O)c1ccc([N+](=O)[O-])cc1,inactive
15,Cc1cc(-n2nc(C)cc2C)n2ncc(-c3ccccc3)c2n1,inactive
16,CSc1nc(-c2ccc(F)cc2)nc2c1Cc1c(CO)cnc(C)c1O2,inactive
17,CC=C(C(=CC)c1ccc(O)cc1)c1ccc(O)cc1,inactive
18,CC1=C(C(=O)N(C(C)C)C(C)C)CC(CC(=O)NCCCCc2ccccc2)C(=O)N1CCC1=CCCCC1 (configuration not stated),inactive
19,Cc1cc(Cl)ccc1-c1nc(NCCN(C)C)nc2ccsc12,inactive
